Screening results: PubChem, National Center for Advancing Translational Sciences (NCATS)
Shown are actives, neighbours in structure and some others; about 0.9% of the full set was active somewhere.
RXFP1 agonist – qHTS Assay for Agonists of the Relaxin Receptor RXFP1; Relaxin receptor 1 (Homo sapiens), Q9HBX9; HEK293T-RXFP1 cAMP TR-FRET, 30 min; response scale: percent of porcine relaxin response, buffer zero; Potency, µM (highest dose often 57.5 µM), for inactives: at the top dose activation, usual class: activators; 370,000 tested, 0.3% active; AID 2676, 2010; active = well fitted activation curve with a large enough effect; inconclusive = small, poorly fitted or top-dose-only effect; note: potency is the fitted concentration of half-maximal effect; % is set by controls: 0 for no effect and ±100 for the full control effect; nearly all actives have a fitted effect of over 60% in size
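HEK293T cells stably expressing RXFP1 were pretreated with the PDE4 inhibitor Ro 20174, exposed to compounds for 30 min at 37C, lysed, and cAMP was read by TR-FRET. Data normalized to buffer (basal) and 29 nM porcine relaxin (100%).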
RXFP1 antag – qHTS Assay for Antagonists of the Relaxin Receptor RXFP1; Relaxin receptor 1 (Homo sapiens), Q9HBX9; HEK293-RXFP1, relaxin-stimulated cAMP HTRF, 30 min; stronger effect = lower value; activity change, negative = inhibition, % at 57.5 µM; 350,000 tested, 0.59% active; AID 1259400, 2018;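 active = activity change of -60% or lower, but not beyond a set lower limit; inconclusive = change between -60% and -40%, or beyond the set limit; inactive = change above -40%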; note: % is set by controls: 0 for no effect and ±100 for the full control effect
gsp antag – qHTS for Antagonists of gsp, the Etiologic Mutation Responsible for Fibrous Dysplasia/McCune-Albright Syndrome: qHTS | 340,000 tested, 0.4% active | Potency, µM (titrated, usually from 76.9 µM), without a hit: at the highest dose activity change, negative = inhibition, usual class: inhibitors | AID 624288, 2012 | gsp-mutant cells, cAMP HTRF, 30 min; calls by dose curve; cell line not stated here;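 note: intracellular cAMP measured with PDE inhibitor Ro 20-1724 present during compound exposure; potency is the fitted concentration of half-maximal effect; % is set by controls: 0 for no effect and ±100 for the full control effect; nearly all actives have a fitted effect of over 65% in size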
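Cells in G418 medium, seeded 16-24 h, 37C; buffer exchange to DPBS + 1 mM CaCl2, 0.5 mM MgCl2, 0.05% BSA; cpds in DMSO + […] (300 uM stock), 30 min 37C; HTRF cAMP detection.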
gsp agonist – qHTS for Agonist of gsp, the Etiologic Mutation Responsible for Fibrous Dysplasia/McCune-Albright Syndrome: qHTS; AID 624287, 2012; 340,000 tested, 0.13% active; gsp mutant cells, cAMP HTRF, 30 min; Potency, µM (titrated, usually from 76.9 µM), inactives show top-dose activation (cAMP increase), hits mostly activators; active = well fitted activation curve with a large enough effect; inconclusive = small, poorly fitted or top-dose-only effect, or another doubt; inactive = no such curve, though single readings can be large or run the other way; cell line not stated here;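 note: phosphodiesterase inhibitor Ro 20-1724 added with compounds to block cAMP breakdown; potency is the fitted concentration of half-maximal effect; nearly all actives have a fitted effect of over 60% in size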
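Cells in DMEM/10% FBS with G418 were pretreated with compounds in DMSO plus […] (300 uM stock) for 30 min at 37C. cAMP was measured by HTRF (cAMP-d2 plus anti-cAMP antibody-K) after 30 min at room temperature.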
The depositor's hits bear a star; ? = inconclusive; . = no result shown; [ ] = dose if it differs, or a comment.

SMILES	RXFP1 agonist	RXFP1 antag	gsp antag	gsp agonist
COc1ccc2[nH]c(C)c(CCNCc3cc(OC)c(OC)c(OC)c3)c2c1	-4%	-3	-32%	24%[15.4 µM]
COc1cc(CC2(CCc3ccncc3)C(=O)NC(=O)NC2=O)cc(OC)c1OC	0%	-79*	6%	4%
Cc1ccc(N2C(=O)NC(=O)/C(=C/C=C/c3ccco3)C2=O)cc1	1%	-62*	-9%	14%
O=c1cc(C(F)(F)F)c2cc3c4c(c2o1)CCCN4CCC3	9%	5	2%	10µM*
CC1(C)OC(c2ccccc2)=C/C(=C/C=C2C(=O)NC(=S)NC2=O)O1	8%	-4	2%	-1%
CCCN(CCC)c1c([N+](=O)[O-])cc(S(N)(=O)=O)cc1[N+](=O)[O-]	.	-73*	.	.
CCOc1ccc(-n2nc3c(=S)[nH]nc(C)c3c2C)cc1	5.6µM*	-4	11%	?
COc1ccc(OC)c(/C=N/OC(=O)Nc2ccc(Cl)cc2)c1	0%	4	-4%	-51%
CCC1(CCC(C)C)C(=O)NC(=O)NC1=O	.	6	.	.
O=C(O)c1ccc(/C=C/c2nc3ccccc3c(=O)n2-c2ccc(Br)cc2)cc1	0%	-4	14µM*	-31%
CCC(=O)C(CCN(C)C)(c1ccccc1)c1ccccc1	.	9	.	.
c1ccc(CCCN2CCN(CCOC(c3ccccc3)c3ccccc3)CC2)cc1	.	.	-10%	.
COC(=O)C1=C(C(=O)OC)C2OC1c1cc3ccccc3cc12	.	-120*	-4%	?
O=c1c2ccccc2nc(/C=C/c2ccccc2)n1-c1ccc(O)cc1	1%	-12	-22%	-5%
CC(C)c1ccc(N2C(=O)NC(=O)/C(=C/C=C/c3ccco3)C2=O)cc1	0%	-80*	-7%	7%
CC1Sc2c(C(=O)O)c(=O)c3cc(F)c(N4CCNCC4)cc3n21 (centres undefined)	.	-3	.	.
Cn1cccc1/C=C1/C(=O)NC(=S)N(Cc2ccc(F)cc2)C1=O	6%	-69*	-25%	-5%[15.4 µM]
Fc1ccc(C(OCCN2CCN(CCCc3ccccc3)CC2)c2ccc(F)cc2)cc1	.	-73*	.	.
COc1ccc(CNCCc2c(C)[nH]c3ccc(OC(F)(F)F)cc23)c(OC)c1	0%	-83*	-1%	?
CN1/C(=C\C=C2C(=O)NC(=S)NC2=O)C(C)(C)c2ccccc21	-5%	-13	50µM*	-130%
CN1C2CCC(C)(C)C1CC(OC(=O)C(O)(c1cccs1)c1cccs1)C2 (centres undefined)	.	6	.	.
CCOC(=O)c1ccc(-[n+]2c(-c3ccccc3)cc(-c3ccccc3)cc2-c2ccccc2)cc1	-1%	.	-7%	.
Cc1ccc(-c2cc(-c3ccccc3)cc(-c3ccccc3)[n+]2-c2ccccc2)cc1	2%	.	50µM*	.
Cc1[nH]n(-c2ccccc2)c(=O)c1C(c1ccc([N+](=O)[O-])cc1)c1c(C)[nH]n(-c2ccccc2)c1=O	0%	-11	25µM*	?
O=C(c1ccc2c3c(cccc13)CC2)C1CCCN(CC2CC2)C1 (centres undefined)	4%	-63*	14%	5%[15.4 µM]
Cc1ccc([C@H]2N[C@]3(CCCN(Cc4ccc(C(F)(F)F)cc4)C3=O)[C@H]3C(=O)N(Cc4ccccc4)C(=O)[C@@H]23)cc1	.	11	.	?
C=CCc1cc(C=C2C(=O)N(C)C(=O)N(C)C2=O)cc(OCC)c1OCc1ccccc1	2%	-77*	-12%	-19%
CN(C)c1ccc(-[n+]2c(-c3ccccc3)cc(-c3ccccc3)cc2-c2ccccc2)cc1	8%	-105*	-24%	?
O=C(NCC(c1ccco1)N1CCCC1)c1cccc(S(=O)(=O)N2CCc3ccccc32)c1 (centres undefined)	.	4	.	-75%
